High-throughput results deposited in PubChem by National Center for Advancing Translational Sciences (NCATS).
This is a sample that favours compounds with a hit; in the whole collection about 17% have one here.
TDP1 cell noCPT: qHTS for Inhibitors of human tyrosyl-DNA phosphodiesterase 1 (TDP1): qHTS in cells in absence of CPT | 420,000 compounds, 15% hits | DT40 Tdp1-/- hTDP1 cells, no CPT, ATP luminescence, 48 h | Potency, µM (doses to about 46.2 µM), for inactives: at the highest dose activity change, negative = growth inhibition, actives largely listed as inhibitors; also: % is scaled to controls: 0 for no effect and ±100 for the full control effect; nearly all actives have a fitted effect of over 55% in size
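Compound effects on proliferation are scored in DT40 Tdp1-/-;hTDP1 cells in the absence of CPT. ATP levels (CellTiter-Glo luminescence) are recorded after a ≥48 hr, 37 °C incubation.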
HT1080 IDH1KD tx: toxicity to HT-1080 IDH1 knockdown cells (counter line) | HT-1080 IDH1 knockdown viability, ATP luminescence, 48 h | Potency, µM (doses to about 46.1 µM), without a hit: top-dose activity, negative = toxicity, actives largely listed as cytotoxic | 360,000 compounds, 2% hits;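 also: 0% = DMSO wells and -100% = cell-free medium wells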
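CellTiter-Glo luminescence after 48 h compound exposure at 37 degrees C of IDH1-knockdown HT-1080 cells in 5% FBS RPMI. %Activity scaled between DMSO wells and cell-free media wells, with curves fitted and assigned curve classes.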
HepG2 viability: counter-screen for TGF-b inhibitors: cytotoxicity in HepG2 cells; AID 588856; 410,000 compounds, 0.76% hits; Potency, µM (series often up to 46.1 µM), for inactives: at the top dose activity change, negative = cytotoxicity, most hits filed as cytotoxic; HepG2 CAGA-GFP viability, ATP luminescence, 18 h
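CellTiter-Glo luminescence gave cytotoxicity after 18 hours at 37 degrees C. The cells were HepG2 CAGA-GFP in 1% FBS DMEM, stimulated with 500 pg/mL TGF-beta after compound addition. %Activity was normalised to no-cell wells (complete cell-killing) and DMSO (no toxicity), and curves were fitted and classified.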
TGFb inhibitor: inhibitors of TGF-b signaling. HepG2 CAGA-GFP TGF-b/SMAD3 reporter, GFP fluorescence, 18 h; TGF-beta stimulated, 500 pg/mL final. Potency, µM (top dose mostly 46.1 µM), for the others: top-dose activity, negative = inhibition, usual class: inhibitors. 410,000 compounds, 1.2% hits. AID 588855; also: % is scaled to controls: 0 for no effect and ±100 for the full control effect; nearly all actives have a fitted effect of over 65% in size
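Inhibition of TGF-beta-driven CAGA-GFP reporter expression in HEPG2 cells is measured by cellular GFP fluorescence after 18 h stimulation with 500 pg/mL recombinant TGF-beta in 1% FBS medium at 37 degrees C.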
TDP1 cell CPT: growth inhibition of DT40 Tdp1-/-;hTDP1 cells with camptothecin (screen for TDP1 inhibitors); Potency, µM (doses to about 46.2 µM), inactives show at the top dose activity change, negative = growth inhibition, usual class: inhibitors; 420,000 compounds, 12% hits; chicken DT40 Tdp1-/-;hTDP1 cells + 20 nM CPT, ATP luminescence, 48 h; AID 686979; also: % is scaled to controls: 0 for no effect and ±100 for the full control effect; nearly all actives have a fitted effect of over 55% in size
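Chicken DT40 Tdp1-/- cells stably complemented with human TDP1 were seeded at 400 cells/well in medium containing 20 nM camptothecin, exposed to pin-transferred compounds, and grown at 37 °C for at least 48 hr. Viability was read as ATP luminescence.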
HT1080NT lethal: kills 2HG-producing HT-1080-NT fibrosarcoma cells; HT-1080-NT fibrosarcoma viability, CellTiter-Glo ATP luminescence, 48 h; Potency, µM (top dose mostly 46.1 µM), for inactives: at the highest dose activity, negative = less viability, hits mostly cytotoxic; 360,000 compounds, 1.6% hits; AID 686970;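 also: NT is the 2HG producing partner of a matched IDH1 knockdown line; 0% = DMSO-treated cells and -100% = media-only wells without cells; nearly all actives have a fitted effect of over 55% in size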
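Viability by CellTiter-Glo luminescence after 48 h compound exposure at 37C of HT-1080-NT cells (750/well, RPMI, 5% FBS). % activity scaled between DMSO wells and medium-only wells, then curve-fitted and categorized by curve class.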
* hit, by the source's call; u = inconclusive; x = not tested or not shown. Calls follow the shape of the dose curve; as a rule, active = well fitted curve in the direction sought with a large enough effect; inconclusive = small, poorly fitted or top-dose-only effect, or another doubt; inactive = no such curve, though single readings can be large; an effect the other way counts as inactive or inconclusive. Potency is read from the fitted curve at half-maximal effect.

SMILES	TDP1 cell noCPT	HT1080 IDH1KD tx	HepG2 viability	TGFb inhibitor	TDP1 cell CPT	HT1080NT lethal
COc1ccc(CN2CCCC(Cn3cc(C(=O)N4CCCC4)nn3)C2)c(O)c1 (stereo not drawn)	-6%	x	x	x	1%	x
COC(=O)c1ccc(-c2noc(CN(Cc3nccn3C)C(C)C)n2)cc1	u	-5%	-2%	1%	13µM*	5%
O=C(Nc1cc2c(cc1Cl)-c1ccc([N+](=O)[O-])cc1C2=NO)C(F)(F)F	23µM*	6%	-93%	u	u	8%
COc1cc2cc(-c3ccc(OC)c(OC)c3C)nc(N)c2cc1OC	5.8µM*	1.3µM*	-41%	u	5.2µM*	8.2µM*
COc1ccc(-c2nc3c4ccccc4ccn3c2Cc2ccccc2)cc1OC	16µM*	u	-54%	u	u	u
CCC(=O)c1cn(CC(=O)Nc2cccc(C)c2C)c2ccccc12	-7%	10%	0%	3%	3%	9%
CCOC(=O)c1[nH]c2ccc(Cl)cc2c1NC(=O)/C=C/c1ccc2c(c1)OCO2	u	0%	10%	25%	u	-11%
CCOC(=O)Cn1nc(C)c(NC(=O)COc2ccc(Cl)cc2C)c1C	8.2µM*	x	-58%	u	9.2µM*	x
COc1ccc(S(=O)(=O)c2c(Nc3c(C)cccc3C)sc(C(=O)c3ccc(F)cc3)c2N)cc1	5.2µM*	x	-3%	u	5.8µM*	x
CCOc1ccc(CCNC(=O)c2cc(=O)[nH]c3ccc(S(=O)(=O)N4CCCCC4)cc23)cc1OCC	-5%	x	1%	1%	-1%	x
CCOC(=O)c1c(C)oc2ccc(N(C(=O)c3ccncc3)S(=O)(=O)c3ccc(F)cc3)cc12	x	x	1%	-4%	x	x
COc1ccccc1CCNC(=O)COc1cccc2c1OC(C)(C)C2	23µM*	-1%	-11%	2%	11%	0%
Cc1ccc(C)c(Nc2ncnc3c2cnn3-c2ccc(F)cc2)c1	u	x	-38%	-11%	u	x
S=c1[nH]nc(-c2ccccc2)n1/N=C/c1ccc(-c2ccccc2Cl)o1	13µM*	u	-46%	u	u	-14%
COc1ccc(NC(=S)N/N=C/c2cccn2Cc2ccccc2F)cc1	u	u	-6%	7%	14%	u
O=S(=O)(c1ccc2oc3ccccc3c2c1)N1CCCC1	u	2%	14%	22%	-23%	6%
NS(=O)(=O)c1ccc(CNC(=O)C2CCCN2C(=O)c2cccs2)cc1 (stereo not drawn)	-9%	5%	15%	-4%	14%	2%
COc1ccc(Nc2nc3ccc(Cl)cc3n3nnnc23)cc1OC	16µM*	x	34%	103%	u	x
Cc1ccc(C2=CC(c3ccccc3)n3ncnc3N2)cc1 (stereo not drawn)	u	17%	-4%	-8%	u	17%
CCCN(CCC)C(=O)c1ccc2nc(-c3ccc(OC)c(OC)c3)c(-c3ccc(OC)c(OC)c3)nc2c1	u	-7%	-48%	u	u	-16%
Cc1csc(SCCn2c(N3CCN(c4ccccc4)CC3)nc3c2c(=O)[nH]c(=O)n3C)n1	26µM*	6%	1%	-6%	16µM*	-5%
CCN(CC)c1ccc(NS(=O)(=O)c2ccc3c(c2)oc(=O)n3C)c(C)c1	u	-3%	-15%	5%	26µM*	-16%
O=C(c1ccc(S(=O)(=O)Cc2cc(F)ccc2F)c([N+](=O)[O-])c1)N1CCCCC1	23µM*	-14%	-1%	u	u	-2%
Cc1cccc(S(=O)(=O)Nc2ccc(-n3c(C)nc4ccccc4c3=O)cc2)c1	23µM*	4%	-21%	2%	u	4%
CCOc1ccc(C(=O)Nc2ccc(-c3nc4cc(CC)ccc4o3)cc2)cc1	u	x	-21%	-2%	3.7µM*	x
SMILES	TDP1 cell noCPT	HT1080 IDH1KD tx	HepG2 viability	TGFb inhibitor	TDP1 cell CPT	HT1080NT lethal
Cc1cccc(N=C2NC(=O)/C(=C/c3cccn3C)S2)c1C	8.2µM*	u	3%	7%	u	-18%
CCCNC(=O)Cn1nc(-c2ccccc2OC)ccc1=O	-9%	-2%	7%	5%	-4%	0%
Cc1ccc(-c2cc(C(F)F)nc(S(C)(=O)=O)n2)cc1	1.3µM*	21µM*	-188%	u	0.92µM*	23µM*
O=c1nc2ccccc2c2n1CC(CN1CCN(c3ccc(F)cc3)CC1)N2 (stereo not drawn)	u	-1%	-3%	0%	1%	1%
O=C(Nc1ccc(C(=O)N2CCOCC2)cc1)c1ccccc1	-7%	1%	-21%	-31%	-2%	4%
O=C(N1CCN=C1SCc1cccnc1)C12CC3CC(CC(C3)C1)C2	15µM*	-23%	-21%	-9%	u	-24%
CC1CN(C(=O)CCC(=O)N2CCN(c3cccc(C(F)(F)F)c3)CC2)c2ccccc2O1 (stereo not drawn)	21µM*	-21%	-52%	u	18µM*	-7%
COc1ccc(-c2ccc3c(=O)cc(-c4ccsc4)oc3c2)cn1	u	6%	-5%	-7%	18µM*	-11%
COc1cccc(C2=CC(c3ccc(OC)c(OC)c3OC)n3nnnc3N2)c1 (stereo not drawn)	-22%	1%	-1%	-11%	-22%	1%
O=C(NCc1ccccc1Cl)C1CCCN1C(=O)Nc1ccccc1 (stereo not drawn)	2%	2%	3%	3%	-16%	11%
Cc1ccc(NC(=O)c2ccc3nc[nH]c3c2)nc1	18µM*	u	-6%	-2%	23µM*	-14%
CCOc1ccc(Cl)cc1S(=O)(=O)N1CCC(C(=O)NCc2ccco2)CC1	-16%	-12%	4%	-1%	-23%	9%
COc1ccccc1CNc1cc(-c2ccccc2)nc2nncn12	16µM*	x	-51%	u	23µM*	x
Cc1cc(C(=O)N2CCC2(C)C(=O)O)c(C)o1 (stereo not drawn)	-3%	14%	-12%	0%	-4%	5%
C[C@@H]1CN([C@@H](C)CO)C(=O)c2cc(Br)cnc2O[C@H]1CN(C)C(=O)CN1CCOCC1	-3%	1%	0%	2%	8%	5%
CCCC1NC(=O)c2cc3ccccc3cc2-n2c1nc1ccc(F)cc1c2=O (stereo not drawn)	21µM*	-5%	-31%	-10%	u	-1%
O=C1CC(N2CCCCCC2)C(=O)N1c1ccc2c(c1)OCO2 (stereo not drawn)	6.3µM*	u	7%	1%	3.7µM*	u
CCc1nc2c(OCCn3cccc3)cccn2c1N(C)C(=O)c1ccc(OC)cc1	-5%	14%	-3%	-11%	6%	7%
O=C1/C(=C/c2cccc([N+](=O)[O-])c2)CSc2ccc(Cl)cc21	-19%	13%	-2%	12%	2%	20%
